An excerpt weighted towards active compounds, which were near 3.7% of everything screened.
A549 tox-1 – kills or reduces viability of A549 cells in Nrf2 counter-screen | 390,000 tested, 0.16% active | A549 ARE-Fluc cells, CellTiter-Fluor viability, 18-24 h | Potency, µM (doses to about 46 µM), inactives show at the top dose activity change, negative = cytotoxicity, actives largely listed as inhibitors; also: % is scaled to controls: 0 for no effect and ±100 for the full control effect
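Cytotoxicity counterscreen: CellTiter-Fluor fluorescence was measured in A549 ARE_Fluc cells after 18-24 h of compound exposure in a concentration series. The subsequent BugLite luminescent read reports ARE-luciferase activity.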
ELG1 DNA repair – blocks ELG1-dependent DNA repair in HEK293T cells; HEK293T ELG1-luciferase reporter, luminescence, 16 h; DNA damage induced by 5-fluorouridine; Potency, µM (series often up to 46.1 µM), for inactives: at the highest dose activity change, negative = inhibition, hits mostly inhibitors; 330,000 tested, 2.3% active; AID 504467; also: % is scaled to controls: 0 for no effect and ±100 for the full control effect; nearly all actives have a fitted effect of over 55% in size
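In this reporter screen, reduction of luminescence relative to DMSO vehicle indicated activity. Compounds and 5-fluorouridine were added together to 2,000 cells per well, incubated for 16 hr at 37 °C, then developed with ONE-Glo.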
Nrf2 ARE act – activates Nrf2 signaling | AREc32 ARE-luciferase reporter (MCF7-derived line), luminescence, 24 h | Potency, µM (titrated, usually from 46.1 µM), for inactives: at the highest dose activation, most hits filed as activators | 410,000 tested, 0.31% active | AID 624171; also: % of control where 0% means no effect; nearly all actives have a fitted effect of over 65% in size
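Nrf2 activation is followed as ARE-luciferase induction in the AREc32 line after one day of compound treatment; luminescence is read with Steady-Glo.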
Nrf2 inh – blocks Nrf2 signaling. AID 504444. A549 ARE-Fluc reporter, luciferase luminescence, 18-24 h. 360,000 tested, 2.1% active. Potency, µM (series often up to 46 µM), for the others: top-dose activity change, negative = inhibition, hits mostly inhibitors; also: % is scaled to controls: 0 for no effect and ±100 for the full control effect; nearly all actives have a fitted effect of over 60% in size
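Cells were seeded and rested 2 h, then exposed to compounds for 18-24 h. CellTiter-Fluor was read first as a viability measure. BugLite was added 15 min before the final luminescent read of ARE-luciferase activity in A549 cells.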
FLuc enzyme inh – blocks purified firefly luciferase in Nrf2 counterscreen. shares compounds with Nrf2 inh. purified firefly luciferase, luminescence inhibition. Potency, µM (top dose mostly 57.5 µM), without a hit: at the top dose activity change, negative = inhibition, usual class: inhibitors. 1,400 tested, 4% active; also: % is scaled to controls: 0 for no effect and ±100 for the full control effect; nearly all actives have a fitted effect of over 65% in size
Target sequence (P08659 whole entry, looked up): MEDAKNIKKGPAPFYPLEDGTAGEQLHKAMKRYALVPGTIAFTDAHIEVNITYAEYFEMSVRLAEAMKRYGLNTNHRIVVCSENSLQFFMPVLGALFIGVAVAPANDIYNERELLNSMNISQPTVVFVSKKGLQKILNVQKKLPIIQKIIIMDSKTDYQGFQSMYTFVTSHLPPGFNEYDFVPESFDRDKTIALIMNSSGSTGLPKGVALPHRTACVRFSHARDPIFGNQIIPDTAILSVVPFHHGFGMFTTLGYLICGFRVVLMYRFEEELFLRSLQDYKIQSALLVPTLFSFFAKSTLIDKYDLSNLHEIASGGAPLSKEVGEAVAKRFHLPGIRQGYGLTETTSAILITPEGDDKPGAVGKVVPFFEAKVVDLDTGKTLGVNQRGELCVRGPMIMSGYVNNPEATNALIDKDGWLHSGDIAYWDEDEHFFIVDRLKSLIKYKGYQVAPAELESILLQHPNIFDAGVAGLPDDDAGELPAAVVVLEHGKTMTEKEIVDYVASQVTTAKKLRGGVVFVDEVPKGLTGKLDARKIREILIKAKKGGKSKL
A549 tox-2 – toxic to A549 ARE-Fluc cells in Nrf2 counterscreen. shares compounds with Nrf2 inh. A549 ARE-Fluc cells, cytotoxicity counterscreen. Potency, µM (top dose mostly 46.1 µM), for the others: top-dose activity change, negative = cytotoxicity, most hits filed as inhibitors. 1,400 tested, 2% active;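 also: cells exposed to compounds for 18 to 24 hours; % is scaled to controls: 0 for no effect and ±100 for the full control effect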
ARE-Fluc inh – Nrf2 inhibition confirmed, A549 ARE-luciferase. Potency, µM (series often up to 46.1 µM), for the others: at the top dose activity change, negative = inhibition, usual class: inhibitors. 1,400 tested, 74% active. A549 ARE-firefly luciferase reporter, luminescence. shares compounds with Nrf2 inh; also: % is scaled to controls: 0 for no effect and ±100 for the full control effect; nearly all actives have a fitted effect of over 65% in size
* hit, by the source's call; u = inconclusive; x = not tested or not shown; [ ] = another dose, or the depositor's remark. Calls follow the shape of the dose curve; as a rule, active = well fitted curve in the direction sought with a large enough effect; inconclusive = small, poorly fitted or top-dose-only effect, or another doubt; inactive = no such curve, though single readings can be large; an effect the other way counts as inactive or inconclusive. Potency is read from the fitted curve at half-maximal effect.

SMILES | A549 tox-1 | ELG1 DNA repair | Nrf2 ARE act | Nrf2 inh | FLuc enzyme inh | A549 tox-2 | ARE-Fluc inh
CCCc1cc(C(=O)N2CCCC(Nc3ccc(C)c(C)c3)C2)n(C)n1 (configuration not stated) | 2.0% | u | 1.8% | 5.8% | x | x | x
Nc1c(Cl)ncnc1N/N=C/c1ccccn1 | u | u | 11.8% | 5.17µM* | u | u | 2.06µM*
CCc1ccccc1NC(=O)COC(=O)c1c(C)nsc1NC | -17.2% | 0.3% | -0.2% | u | x | x | x
COc1cc(OC)c(/C=C/c2cc3c4ccccc4ccc3[n+](C)c2)c(OC)c1 | x | x | x | x | 6.75µM* | -15.2% | 4.61µM*
Cc1ccc2cc3cc(C(=O)N(C)c4ccccc4C)oc3nc2c1 | 1.9% | x | 4.5% | u | x | x | x
O=C(c1ccc(COc2ccccc2)o1)N1CCN(S(=O)(=O)c2ccccc2Cl)CC1 | -0.2% | u | -0.3% | -18.8% | x | x | x
Cc1sc(NC(=O)Cc2ccc3c(c2)OCO3)nc1-c1ccc2c(c1)CCN2C(=O)c1ccc(F)cc1 | 0.5% | u | -1.2% | 5.17µM* | -7.6% | 7.8% | 2.59µM*
N#C/C(=C/c1ccc(Sc2nc3ccccc3[nH]2)o1)c1ccccc1F | u | u | 15.8% | u | x | x | x
CC1CC2(C)C(=CC1=O)CCC1C2C(O)CC2(C)C1CCC2(O)C(=O)CO (configuration not stated) | 1.0% | x | -0.5% | 0.116µM* | 3.0% | -4.7% | 0.184µM*
C[n+]1c(/C=C/c2ccc(F)cc2)ccc2ccccc21 | x | x | x | x | u | -21.5% | 8.2µM*
C[C@]12CCC(=O)C=C1CC[C@@H]1[C@@H]2[C@@H](O)C[C@@]2(C)[C@H]1CC[C@]2(O)C(=O)COC(=O)CCC(=O)O | -9.0% | 23.2% | 0.3% | 0.326µM* | 1.7% | -4.5% | 0.291µM*
COc1ccc([N+](=O)[O-])cc1NC(=O)C(C)c1ccccc1 (configuration not stated) | 13.4% | -5.4% | 11.3% | -12.8% | x | x | x
O=C(Nc1cc(Cl)ccc1Oc1ccccc1)c1cnccn1 | 6.1% | 5.2% | 0.0% | 28.2% | x | x | x
COc1cc(C(=O)NC(=S)Nc2nc(-c3ccc(F)cc3)cs2)cc(OC)c1OC | -7.0% | 10.3% | 0.2% | 5.2% | x | x | x
Cn1c(=O)n(-c2ccc(C(C)(C)C#N)cc2)c2c3cc(-c4cnc5ccccc5c4)ccc3ncc21 | x | x | x | x | -0.1% | u | 0.92µM*
CC(=O)O[C@@H]1[C@@H](O)CN[C@@H]1Cc1ccccc1 | u | x | x | 0.231µM* | 3.0% | u | 0.326µM*
COc1ccc(NC(=O)COC(=O)c2c(NC(C)=O)sc(C)c2C)cc1 | x | x | 2.0% | x | x | x | x
O=C(COc1ccccc1)Nc1ccccc1Oc1ccccc1 | 22.1% | 6.7% | -0.6%[9.22 µM] | u | x | x | x
CC1CCCN(S(=O)(=O)c2ccc(C(=O)Nc3nnc(-c4ccco4)o3)cc2)C1 (configuration not stated) | -18.3% | u | 3.0% | 8.2µM* | -1.3% | u | x
CC(C)(C)c1ccc(-n2ncc3c2CCCC3NC(=O)C2(C(N)=O)CC2)cc1 (configuration not stated) | -6.8% | u | -0.4% | 1.3µM* | -17.2% | -6.8% | x
CCOC(=O)CNC(=O)CN1CCC(c2nc3ccccc3[nH]2)CC1 | u | 20.2% | -0.9% | u | x | x | x
CC(C)(C)C1CCc2c(sc(NC(=O)Cn3nnc(-c4ccccc4Cl)n3)c2C#N)C1 (configuration not stated) | 1.2% | x | -0.1% | -1.6% | x | x | x
Cc1nc2cc(-c3ccccc3)nn2c(C)c1CCC(=O)NCc1ccco1 | -1.7% | u | 6.8% | u | x | x | x
COc1ccccc1-c1noc(CCC(=O)N2CCN(c3cc(C)ccc3C)CC2)n1 | u | u | 3.6% | 4.61µM* | 3.4% | -0.4% | -25.4%
COc1ccc(NS(=O)(=O)c2ccc(NC(=O)c3ccc(N(C)S(C)(=O)=O)cc3)cc2)c(OC)c1 | -13.6% | -15.2% | 1.7% | 1.84µM* | -9.4% | -4.3% | 2.59µM*
SMILES | A549 tox-1 | ELG1 DNA repair | Nrf2 ARE act | Nrf2 inh | FLuc enzyme inh | A549 tox-2 | ARE-Fluc inh
O=C(CCCc1nc(-c2ccccc2Cl)no1)NC1CCCC1 | -4.9% | -3.1% | 0.1% | 1.16µM* | u | -0.2% | 4.61µM*
CC(=O)N1CCc2cc(S(=O)(=O)Nc3ccc(C)cc3)ccc21 | -0.2% | -7.5% | -0.2% | u | x | x | x
COc1ccc(C(=O)CSc2nnc(CNc3ccc(C)cc3C)n2Cc2ccco2)cc1 | -2.8% | u | 0.2% | u | x | x | x
O=C(Nc1ccc(Cl)cc1)C1C2CCCCC21 (configuration not stated) | 1.5% | u | 6.5% | u | x | x | x
Clc1ccc(C2=CC(c3ccco3)n3ncnc3N2)cc1 (configuration not stated) | u | -5.7% | u | 16.4% | x | x | x
COc1cc(OC)c(/C=C/c2c3ccccc3cc[n+]2C)c(OC)c1 | x | x | x | x | 1.2% | u | 2.06µM*
COc1ccc(F)cc1CSc1nnnn1-c1ccc(O)cc1 | -8.9% | 0.0% | 3.0% | 8.4% | x | x | x
COc1ccc2c(c1)c1c(c(=O)n(Cc3ccccc3)c(=O)n1CC(=O)Nc1c(C)cccc1C)n2C | -8.0% | x | -0.6% | 28.9% | x | x | x
CCCN(CCC)S(=O)(=O)c1ccc(C(=O)Nc2nnc(-c3cccc(OC)c3)o2)cc1 | u | u | -1.0%[9.22 µM] | 6.51µM* | 1.7% | u | 4.61µM*
O=C1N=C(N2CCC(Cc3ccccc3)CC2)S/C1=C/c1cn[nH]c1-c1ccccc1 | -15.2% | u | 0.3% | u | -0.9% | -6.1% | u
COc1ccc(S(=O)(=O)NCc2cccnc2)cc1Br | -6.6% | u | 0.1% | 7.31µM* | 2.6% | -2.5% | u
COc1ccc(CC2(CO)CCN(S(=O)(=O)c3c(C)nn(C)c3Cl)CC2)cc1 | -4.2% | u | 0.5% | 2.1% | x | x | x
Cc1ccccc1OCCn1c(C)nc2ccccc21 | 2.6% | -3.8% | -0.8% | 8.2µM* | -15.4% | 2.2% | u
CC(=O)OCC(=O)C1(O)CCC2C3CCC4=CC(=O)CCC4(C)C3(F)C(O)CC21C (configuration not stated) | -11.1% | x | -0.3% | 0.0366µM* | 3.4% | -4.8% | 0.0206µM*
CN1CCc2c(OCC(=O)N3CCCc4ccccc43)cccc2C1=O | u | -29.3% | 2.5% | 9.2µM* | 2.6% | 1.0% | u
CCCC(=O)Nc1nc(-c2ccc3c(c2)CCN3S(C)(=O)=O)cs1 | -12.6% | u | 5.8% | 8.2µM* | u | -14.5% | u
Cc1cc(Cl)c(S(=O)(=O)NC2CCCC2)cc1OCC(=O)NC1CCCCC1 | -29.7% | 9.2µM* | 0.1% | 6.51µM* | 2.7% | -13.3% | 7.31µM*
COc1cc(C(=O)NCc2cccnc2)ccc1OCC(=O)Nc1cccc(C(F)(F)F)c1 | 2.4% | -19.6% | 3.4% | 6.51µM* | 2.0% | -8.4% | 16.4µM*

Screening results: PubChem, National Center for Advancing Translational Sciences (NCATS)
